From PubChem BioAssay (EPA / NIEHS) come the findings set out here.

Activity calls are given as the source filed them. How the source made its calls: active means hit-call score of the fitted dose curve at least 0.9, where 1 is the maximum; inactive means score below 0.9.

What is called AC50 is the concentration at which the activity in the assay is half-maximal.

Holding throughout (conditions): mRNA level, 48 h; actives raise or lower the signal
Read-out in experiment [1]: Cytochrome P450 7A1 (Homo sapiens) (UniProt P22680)
The experiment can be described thus: LTEA_HepaRG_CYP7A1: Life Technologies and Expression Analysis (LTEA) Assay for Cytochrome P450 7A1 (CYP7A1) using HepaRG (AID 2283496). The procedure, abridged:
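HepaRG cells plated 48 h, then switched to serum-free induction medium and exposed in duplicate for 48 h to 8-point half-log series from 100 uM in 0.5% DMSO. CYP7A1 mRNA by qRT-PCR (TaqMan), normalized to ACTB/GAPDH/POLR2A; bidirectional fit versus DMSO.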

Read-out in experiment [2]: Glutathione S-Transferase (GSTA2), GSTA2 (gene 2939)
In words: LTEA_HepaRG_GSTA2: Life Technologies and Expression Analysis (LTEA) Assay for Glutathione S-Transferase (GSTA2) using HepaRG (AID 2283497). The procedure, abridged:
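Human HepaRG cells, plated 48 h, then exposed in serum-free induction medium for 48 h to eight half-log concentrations up to 100 uM in 0.5% DMSO, duplicate. GSTA2 mRNA by qRT-PCR, normalized to ACTB/GAPDH/POLR2A; bidirectional fit versus DMSO.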

Read-out in experiment [3]: Glutamate-cysteine ligase catalytic (GCLC), GCLC (gene 2729)
In words: LTEA_HepaRG_GCLC: Life Technologies and Expression Analysis (LTEA) Assay for Glutamate-cysteine ligase catalytic (GCLC) using HepaRG (AID 2283498). The procedure, abridged: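 Differentiated human HepaRG cells, plated 48 h then switched to serum-free induction medium, were exposed in duplicate for 48 h to 8 half-log concentrations topping at 100 uM in 0.5% DMSO. GCLC mRNA was quantified by qRT-PCR against ACTB, GAPDH and POLR2A.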

Read-out in experiment [4]: Glutamate-cysteine ligase regulatory (GCLM), GCLM (gene 2730)
In words: LTEA_HepaRG_GCLM: Life Technologies and Expression Analysis (LTEA) Assay for Glutamate-cysteine ligase regulatory (GCLM) using HepaRG (AID 2283500). The procedure, abridged: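 Differentiated HepaRG cells exposed 48 h in serum-free induction medium to eight half-log concentrations up to 100 uM (0.5% DMSO). GCLM mRNA by TaqMan qRT-PCR, normalized to ACTB, GAPDH and POLR2A; bidirectional fit versus DMSO.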

Read-out in experiment [5]: Glutathione S-transferase M3 (GSTM3), GSTM3 (gene 2947)
In words: LTEA_HepaRG_GSTM3: Life Technologies and Expression Analysis (LTEA) Assay for Glutathione S-transferase M3 (GSTM3) using HepaRG (AID 2283501). The procedure, abridged: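 Differentiated human HepaRG cells were exposed in duplicate for 48 h in serum-free induction medium, 8 points from 100 uM top in half-log steps, 0.5% DMSO. GSTM3 mRNA was measured by TaqMan qRT-PCR, normalized to ACTB, GAPDH and POLR2A; bidirectional fit versus DMSO.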

Read-out in experiment [6]: Heat shock 70 kDa protein 1 (HSPA1A), gene 3303
In words: LTEA_HepaRG_HSPA1A: Life Technologies and Expression Analysis (LTEA) Assay for Heat shock 70 kDa protein 1 (HSPA1A) using HepaRG (AID 2283502). The procedure, abridged: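 Human HepaRG cells in serum-free induction medium were exposed in duplicate for 48 h to 8 half-log concentrations, highest 100 uM, in 0.5% DMSO. HSPA1A mRNA read by TaqMan qRT-PCR, normalized to ACTB, GAPDH, POLR2A, fitted bidirectionally against DMSO.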

Read-out in experiment [7]: Hypoxia-inducible factor 1-alpha (Homo sapiens) (UniProt Q16665)
In words: LTEA_HepaRG_HIF1A: Life Technologies and Expression Analysis (LTEA) Assay for Hypoxia-inducible factor 1 (HIF1A) Trancription factor using HepaRG (AID 2283503). The procedure, abridged: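 Differentiated HepaRG cells in serum-free induction medium exposed 48 h, in duplicate, to 8-point half-log series from 100 uM in 0.5% DMSO. HIF1A mRNA measured by TaqMan qRT-PCR, normalized to ACTB/GAPDH/POLR2A, fitted bidirectionally versus DMSO.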

Read-out in experiment [8]: 3-Hydroxy-3-Methylglutaryl-CoA Synthase 2 (HMGCS2), HMGCS2 (gene 3158)
In words: LTEA_HepaRG_HMGCS2: Life Technologies and Expression Analysis (LTEA) Assay for 3-Hydroxy-3-Methylglutaryl-CoA Synthase 2 (HMGCS2) using HepaRG (AID 2283504). The procedure, abridged:
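Human HepaRG cells in serum-free induction medium were exposed in duplicate for 48 h to 8-point half-log series from 100 uM top in 0.5% DMSO. HMGCS2 mRNA measured by TaqMan qRT-PCR, normalised to ACTB, GAPDH, POLR2A; bidirectional fit versus DMSO.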

Read-out in a further experiment: HGF (gene 3082)
In words: LTEA_HepaRG_HGF: Life Technologies and Expression Analysis (LTEA) Assay for Hepatocyte Growth Facto (HGF) using HepaRG (AID 2283505). The procedure, abridged: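 Differentiated HepaRG cells in serum-free induction medium exposed 48 h in duplicate, 8 half-log concentrations from 100 uM in 0.5% DMSO. HGF mRNA by qRT-PCR, normalised to ACTB, GAPDH, POLR2A; bidirectional fitting.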

Read-out in experiment [9]: growth arrest and DNA damage 45 (GADD45G), GADD45G (gene 10912)
In words: LTEA_HepaRG_GADD45G: Life Technologies and Expression Analysis (LTEA) Assay for growth arrest and DNA damage 45 (GADD45G) using HepaRG (AID 2283499). The procedure, abridged:
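Differentiated human HepaRG cells, 48 h post-plating, exposed 48 h in serum-free induction medium to 8 half-log concentrations (top 100 uM, 0.5% DMSO) in duplicate. GADD45G mRNA measured by Fluidigm TaqMan qRT-PCR, normalized to ACTB, GAPDH, POLR2A; bidirectional fit versus DMSO.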

Sequence of Hypoxia-inducible factor 1-alpha (Homo sapiens) (Q16665 whole entry, looked up): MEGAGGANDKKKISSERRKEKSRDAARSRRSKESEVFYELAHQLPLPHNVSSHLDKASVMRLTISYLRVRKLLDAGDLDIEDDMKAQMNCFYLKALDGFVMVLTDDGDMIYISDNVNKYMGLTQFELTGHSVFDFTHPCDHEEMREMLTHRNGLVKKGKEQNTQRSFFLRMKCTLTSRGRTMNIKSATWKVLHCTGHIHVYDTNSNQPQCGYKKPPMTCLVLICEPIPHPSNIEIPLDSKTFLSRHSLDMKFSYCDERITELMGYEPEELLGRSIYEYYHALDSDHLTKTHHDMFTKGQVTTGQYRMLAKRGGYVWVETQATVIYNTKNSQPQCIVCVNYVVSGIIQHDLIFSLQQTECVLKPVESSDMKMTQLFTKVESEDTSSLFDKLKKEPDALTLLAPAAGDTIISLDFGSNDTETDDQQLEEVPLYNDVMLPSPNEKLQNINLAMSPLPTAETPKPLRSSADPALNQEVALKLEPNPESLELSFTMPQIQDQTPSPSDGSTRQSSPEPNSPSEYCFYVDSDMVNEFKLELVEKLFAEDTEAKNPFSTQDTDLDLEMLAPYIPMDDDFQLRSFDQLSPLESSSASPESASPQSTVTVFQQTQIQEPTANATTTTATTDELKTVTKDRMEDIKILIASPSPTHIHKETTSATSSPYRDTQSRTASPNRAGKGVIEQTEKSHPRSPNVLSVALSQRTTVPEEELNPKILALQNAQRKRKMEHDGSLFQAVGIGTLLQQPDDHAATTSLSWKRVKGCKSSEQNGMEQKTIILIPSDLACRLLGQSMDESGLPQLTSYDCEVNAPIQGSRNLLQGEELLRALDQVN

Regarding `CC(=O)C(C)=CC1C(C)=CCCC1(C)C` (configuration not stated), the compound was called inactive in experiment [1], in [2], in experiment [3], in [4], in experiment [5] and in [6]. Also, the compound was classed as inactive (in experiment [7]; in experiment [8]; with HGF (gene 3082)).

Regarding `CC1(C)NC(=O)NC1=O`, the outcome in [1], in experiment [2], in experiment [3], in experiment [4], in experiment [5] and in experiment [6] was inactive. For the same compound, the result (in experiment [7]; in experiment [8]; with HGF (gene 3082)) was inactive.

`NS(=O)(=O)c1cc2c(cc1Cl)NCNS2(=O)=O`: the call in experiment [1], in experiment [2], in experiment [3], in [4], in [5] and in experiment [6] was inactive. Besides, the result (in experiment [8]; with HGF (gene 3082)) was inactive.

As for `CC=Cc1ccc(O)c(OC)c1`, the result in experiment [1], in [2], in [3], in experiment [4], in [5] and in experiment [6] was inactive. The result (in experiment [7]; in experiment [8]; with HGF (gene 3082)) was inactive.

On to `CCCCCCCCCCCCCCCC`, for which the compound was classed as inactive in experiment [1], in experiment [2], in experiment [3], in experiment [4], in experiment [5] and in experiment [6]. The compound was classed as inactive (in experiment [7]; in experiment [8]; in the experiment with HGF (gene 3082)).

In the case of `Cc1c(C(=O)O)c(O)cc2c1C(=O)c1c(O)c([C@@H]3O[C@H](CO)[C@@H](O)[C@H](O)[C@H]3O)c(O)c(O)c1C2=O`, the outcome in [1], in [2], in experiment [3], in [4], in [5] and in experiment [6] was inactive. In addition, the outcome (in [7]; in experiment [8]; in the experiment with HGF (gene 3082)) was inactive.

For `CCOC(=O)C(C)(C)Oc1ccc(Cl)cc1`, the compound was classed as inactive in [1], in [2], in experiment [3], in [4], in [5] and in experiment [6]. Also, the outcome with HGF (gene 3082) was inactive. Moreover, the AC50 in experiment [8] is 9.92 µM (active).

In the case of `CCCCCCCC=O`, the compound was called inactive in experiment [1], in experiment [2], in experiment [3], in experiment [4], in experiment [5] and in [6]. Besides, the compound was classed as inactive (in experiment [7]; in [8]; in the experiment with HGF (gene 3082)).

In the case of `Cc1ccc(N(C)C)cc1`, the compound was classed as inactive in experiment [1], in [2], in experiment [3], in experiment [4], in experiment [5] and in experiment [6]. Moreover, the compound was called inactive (in [7]; in [8]; with HGF (gene 3082)).

As for `CCOc1ccc2c(c1)C(C)=CC(C)(C)N2`, the half-maximal activity concentration (AC50) in experiment [1] was 33.3 µM (active); in experiment [8] it was 20 µM (active). Moreover, the compound was classed as inactive (in experiment [2]; in experiment [3]; in experiment [4]; in experiment [5]; in experiment [6]; in the experiment with HGF (gene 3082)).

Take `CC(C)(C)c1cc(O)c(C(C)(C)C)cc1O`: the concentration at half-maximal activity (AC50) in experiment [2] was 77.8 µM (active); in experiment [5], 50 µM (active); in [7], 78.5 µM (active); in experiment [8], 78.2 µM (active). For the same compound, the result (in experiment [3]; in experiment [9]; in experiment [4]; in experiment [6]; with HGF (gene 3082)) was inactive.

In the case of `Cc1ccc2ncccc2c1`, the outcome in experiment [1], in experiment [2], in experiment [3], in experiment [4], in experiment [5] and in experiment [6] was inactive. The outcome (in experiment [7]; in experiment [8]; in the experiment with HGF (gene 3082)) was inactive.

In the case of `Cc1cccc([N+](=O)[O-])c1C`, the result in [1], in experiment [2], in experiment [3], in [4], in [5] and in experiment [6] was inactive. Also, the call (in experiment [7]; in experiment [8]; with HGF (gene 3082)) was inactive.

On to `C[C@]12C=CC(=O)C=C1CC[C@@H]1[C@@H]2C(=O)C[C@@]2(C)[C@H]1CC[C@]2(O)C(=O)CO`, for which the compound was called inactive in experiment [2], in [3], in experiment [4], in [5], in experiment [6] and in experiment [7]. Further, the call (in experiment [8]; in the experiment with HGF (gene 3082)) was inactive.

For the compound `Nc1ccc(S(=O)(=O)c2ccc(N)cc2)cc1`, the compound was called inactive in [1], in experiment [2], in experiment [3], in experiment [4], in experiment [5] and in [6]. In addition, the compound was classed as inactive (in experiment [8]; with HGF (gene 3082)).

In the case of `CCCc1cc(=O)[nH]c(=S)[nH]1`, the call in experiment [1], in experiment [2], in [3], in experiment [4], in experiment [5] and in experiment [6] was inactive. The outcome (in experiment [8]; with HGF (gene 3082)) was inactive.

As for `Cc1cccc(Nc2cc(Cl)nc(SCC(=O)O)n2)c1C`, the values for the AC50 in experiment [1] and in [8] were 19.5 µM (active) and 6.99 µM (active), respectively. Besides, the compound was called inactive (in experiment [2]; in experiment [3]; in experiment [4]; in experiment [5]; in experiment [6]; with HGF (gene 3082)).

Turning to `O=c1[nH]cc(F)c(=O)[nH]1`, the half-maximal activity concentration (AC50) in experiment [1] is 64.6 µM (active); in experiment [2] it was 78 µM (active); in [8] it was 51 µM (active). For the same compound, the call (in experiment [3]; in experiment [4]; in [5]; in experiment [6]; with HGF (gene 3082)) was inactive.

For the compound `Nc1ccccc1N`, the AC50 in experiment [1] was 79.9 µM (active); in experiment [2] it was 74.9 µM (active); in [3] it was 86.4 µM (active); in [6], 50 µM (active); in [8], 74 µM (active). In addition, the compound was classed as inactive (in [4]; in [5]; in experiment [7]; with HGF (gene 3082)).

In the case of `Cc1cccc(C)c1O`, the call in [1], in [2], in [3], in [4], in experiment [5] and in [6] was inactive. Further, the result (in [7]; in [8]; with HGF (gene 3082)) was inactive.

On to `NCC1(Cc2noc(=O)[nH]2)CCCCC1`, for which the outcome in experiment [1], in experiment [2], in [3], in experiment [4], in experiment [5] and in [6] was inactive. For the same compound, the outcome (in [7]; in [8]; with HGF (gene 3082)) was inactive.

As to `Oc1ccc2c(c1)OC[C@@H](N1CCC(O)(c3ccc(F)cc3)CC1)[C@H]2O`, the call in experiment [1], in experiment [2], in experiment [3], in experiment [4], in experiment [5] and in experiment [6] was inactive. Besides, the compound was classed as inactive (in experiment [7]; in experiment [8]; with HGF (gene 3082)).

For the compound `CC(=O)Oc1ccccc1C(=O)O`, the result in experiment [1], in experiment [2], in [3], in experiment [4], in experiment [5] and in [6] was inactive. For the same compound, the call (in experiment [8]; with HGF (gene 3082)) was inactive.

Take `CC(=O)OCCOCCOCCOC(C)=O`: the call in experiment [1], in experiment [2], in [3], in experiment [4], in experiment [5] and in experiment [6] was inactive. Moreover, the compound was called inactive (in [7]; in experiment [8]; with HGF (gene 3082)).
